From PubChem BioAssay
Bcl-W Bim block: inhibitors of Bim binding to Bcl-W, primary screen, biochemical, multiplexed, bead-based flow cytometry. Bcl-2-like protein 2 (Homo sapiens), Q92843. Bim peptide-Bcl-W binding. inhibition, % at 10 µM. actives 0.02% (n = 190,000);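 further: 0% = bound tracer without compound and 100% = peptide blocker; higher means less fluorescent Bim peptide bound to Bcl-W beads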
Bim-Bfl-1: inhibitors of Bim binding to Bfl-1, primary screen, biochemical, multiplexed, bead-based flow cytometry | actives 0.12% (n = 190,000) | Bim-Bfl-1 binding inhibition | inhibition, % at 10 µM;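 further: 0% = wells without compound plus tracer and 100% = blocker peptide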
Bcl-B Bim block: inhibitors of Bim-Bcl-B binding, primary screen, biochemical, multiplexed, human Bcl-2 family; AID 951, 2007; Bcl-2-like protein 10 (Homo sapiens), Q9HD36; bead-based flow cytometry, Bim peptide-Bcl-B binding; inhibition, % at 10 µM; actives 0.073% (n = 190,000);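 further: 0% = tracer peptide without compound and 100% = reference inhibitor peptide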
Bcl-XL Bim block: inhibitors of Bim-Bcl-XL binding, primary screen, biochemical, multiplexed, bead flow cytometry, human Bcl-XL. Bcl-2-like protein 1 (Homo sapiens), Q07817. Bim peptide-Bcl-XL binding, fluorescence. inhibition, % at 10 µM. actives 0.04% (n = 190,000)
Target sequence (Q07817 whole entry, looked up): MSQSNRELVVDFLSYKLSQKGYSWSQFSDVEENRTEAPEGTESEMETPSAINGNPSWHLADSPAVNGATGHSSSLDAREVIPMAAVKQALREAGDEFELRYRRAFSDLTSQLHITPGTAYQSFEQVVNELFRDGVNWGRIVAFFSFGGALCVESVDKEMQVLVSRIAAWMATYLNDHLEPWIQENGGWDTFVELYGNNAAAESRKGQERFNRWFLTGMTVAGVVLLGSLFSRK
Bim-Bcl-2: inhibitors of Bim-Bcl-2 binding, primary screen, biochemical, multiplexed, human Bcl-2 family. actives 0.06% (n = 190,000). Apoptosis regulator Bcl-2 (Homo sapiens), P10415. Bead-based flow cytometry, Bim peptide-Bcl-2 binding. inhibition, % at 10 µM; in the data active means inhibition above about 40%;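 further: 0% = no compound wells with probe peptide and 100% = reference peptide inhibitor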
Target sequence (P10415 whole entry, looked up): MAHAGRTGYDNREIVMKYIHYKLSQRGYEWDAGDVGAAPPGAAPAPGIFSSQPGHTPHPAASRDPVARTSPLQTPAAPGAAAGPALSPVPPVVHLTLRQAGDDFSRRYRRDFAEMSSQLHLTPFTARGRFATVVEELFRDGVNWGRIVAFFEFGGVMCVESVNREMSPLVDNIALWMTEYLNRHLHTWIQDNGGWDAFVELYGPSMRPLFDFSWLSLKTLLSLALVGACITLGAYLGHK
An asterisk follows results filed as active; nt = no result given. Only some compounds are listed: those with a hit (about 0.19% of all), similar ones and a draw of the others. Unless noted, no stated cut-off is given here; in the data, active means inhibition above about 40%.

SMILES	Bcl-W Bim block	Bim-Bfl-1	Bcl-B Bim block	Bcl-XL Bim block	Bim-Bcl-2
COc1cccc(NC(=O)C(c2ccccc2)N2CCNC(=O)C2)c1 (centres undefined)	0	-5	0	0	0
CC(C)(C)C1=CC(=Nc2ccccc2N)C=C(C(C)(C)C)C1=O	-3	0	-6	-6	-1
CCOc1ccc(NC(=O)CN(C)CC(=O)Nc2ccc(Br)cc2F)cc1OCC	-4	-8	-5	-2	-4
O=C(c1cc(=O)c2ccccc2o1)N1CCN(c2ccccc2F)CC1	58*	58*	52*	37	66*
COc1ccc(-c2onc(C)c2-c2ccccc2)c(O)c1	0	-10	-2	-3	-5
CSC1=NC(=O)/C(=C/c2ccc(SC)cc2)S1	-1	-4	-1	-2	0
N#CC1=C(S)N(c2ccc(F)cc2)C(c2cccs2)NC1=O (centres undefined)	0	0	0	-1	1
C/C(=C\C(=O)c1ccc(Cl)s1)N(C)C	0	-4	-2	-1	-1
O=C(O)c1ccc(NC2=C/C(=N/S(=O)(=O)c3ccccc3)c3ccccc3C2=O)cc1	19	47*	-21	2	12
C/C(=N\NC(=O)OC(C)(C)C)c1ccccc1Br	0	-5	-1	1	0
CSc1nnc(C(C)c2ncc(C(F)(F)F)cc2Cl)n1C (centres undefined)	-4	-4	-1	-2	0
Cc1ccc(-c2nc(CN(C)C3CCOC3)c(C)o2)s1 (centres undefined)	1	-6	0	-2	0
O=C(Nc1ccc(Cl)cc1)/C(=C/c1ccc([N+](=O)[O-])cc1)c1nc2ccccc2s1	1	-5	-5	-3	-1
COc1ccc(CCNC(=O)c2cc(-c3ccccn3)nc3c(Cl)cccc23)cc1OC	16	1	53*	56*	41*
COc1ccc(N2C(=O)C3CCCCC3C2=O)cc1NC(=O)c1ccccc1 (centres undefined)	0	-4	-3	0	-2
O=c1[nH]c(=O)c2nnc(N/N=C\c3ccc(O)cc3)nc2[nH]1	28	6	25	44*	13
Cc1ccc(O)c(NC2=C(Cl)C(=O)N(Cc3ccccc3)C2=O)c1	51*	58*	22	35	37
CN(C)/C=C1\NC(=S)N(c2ccccc2)C1=O	0	-1	-13	-3	-1
O=C(COc1ccc(Br)cc1CNC1CCCCC1)NCCc1ccccc1	-7	54*	67*	1	78*
O=C(CNC(=O)c1ccc(S(=O)(=O)N2CCCC2)cc1)N/N=C/c1ccc(Cl)cc1Cl	7	9	50*	6	13
O=C1C(=O)c2ccc(-c3ccccc3)cc2-c2ccccc21	25	41*	21	38	32
CN(CC(=O)O/N=C(\N)c1ccc([N+](=O)[O-])cc1)S(=O)(=O)c1ccccc1	12	6	72*	18	38
COC(=O)c1ccccc1N/C=C1\CCc2c(c(C)nn2-c2ccccn2)C1=O	37	50*	6	7	20
Cc1ccc(SCc2c(-c3ccccc3)nn(C)c2Cl)cc1	1	0	2	4	3
O=C(O)CCC(=O)Nc1ccc(C(=O)OCC(=O)c2ccc(Cl)cc2Cl)cc1	-2	-8	-2	-2	-2
SMILES	Bcl-W Bim block	Bim-Bfl-1	Bcl-B Bim block	Bcl-XL Bim block	Bim-Bcl-2
O=C1c2ccccc2-c2onc3c(Oc4ccccc4)cc(O)c1c23	28	43*	-14	29	22
OCCCNC(=S)Nc1ccc2nc(-c3ccccn3)c(-c3ccccn3)nc2c1	5	-8	-10	-14	-1
Cc1ccc(-n2c(C)cc(-c3csc(N)n3)c2C)cc1	-6	1	-10	-7	4
COc1ccc(CCNC(=O)c2cc(-c3ccncc3)nc3c(Cl)cccc23)cc1OC	1	-3	0	-1	0
CC(C)Cc1cc(-c2ccco2)c(C#N)c(N)n1	26	73*	93*	30	90*
COc1cc2[nH]c(=S)nc(NC3CCCC3)c2cc1OC	31	27	27	44*	18
COc1ccc(N2C(=O)/C(=C/c3cccs3)NC2=S)cc1	4	45*	-28	-7	2
O=C(Nc1cccc(Br)c1)c1ccc(OC2CSC2)cc1	-1	-4	-6	-2	-7
O=C(O)CC/C(=C\c1cc([N+](=O)[O-])ccc1Cl)c1nc2ccccc2s1	33	24	37	40*	28
O=C(COC(=O)CCC(=O)c1cccs1)NC(=O)c1ccc(OC(F)F)cc1	-1	-6	-2	-2	-1
CN1/C(=C\C(=O)Nc2ccc(Cl)cc2)C(C)(C)c2ccccc21	27	39	25	40*	26
Cc1ccc(-c2ccc(CCC(=O)O)n2NC(=O)c2cccs2)cc1	28	nt	nt	35	92*
CC1=CC(=O)c2c(O)ccc(O)c2C1=O	45*	66*	-2	18	25
COC(=O)Nc1ccc(S(=O)(=O)N2CCC(C(=O)NC3CCCCC3)CC2)cc1	0	4	3	0	2
O=C1C(Cl)=C(N2CCCCC2)C(=O)C(Cl)=C1c1cnc(N2CCCCC2)s1	85*	91*	52*	49*	69*
COc1ccc(N2CCN(CCCNC(=O)CCCn3c(=O)[nH]c4ccsc4c3=O)CC2)cc1	4	30	67*	1	62*
O=C(NCCCN1CCN(CCCNC(=O)c2cc([N+](=O)[O-])ccc2Cl)CC1)c1cc([N+](=O)[O-])ccc1Cl	13	2	78*	13	10
CC(/C=C/C(=O)c1ccc(C)cc1)=C\c1ccccc1	27	47*	23	48*	33
CCOC(=O)COc1cc(N)c(Cl)cc1Cl	0	-3	-1	-1	-1
CC(C)n1nnnc1SCC(=O)N1CCN(C(=O)c2ccco2)CC1	31	-2	93*	50*	18
CCN(CC)c1ccc(NC2=C(Cl)C(=O)c3ccccc3C2=O)cc1	21	70*	-39	-6	16
CC(=O)NC1=C(NC2CCS(=O)(=O)C2)C(=O)c2ccccc2C1=O (centres undefined)	14	41*	6	2	6
Clc1ccc(Cl)c2sc(N3CCCC3)nc12	1	-9	-5	0	-9
O=C(COc1cccc2c1CCN(Cc1ccc(Br)cc1)C2=O)NCc1ccco1	-5	-5	-4	-5	-3
COc1cccc(N=Nc2c(N)[nH]n3c(=O)c4c(nc23)CCCC4)c1	13	11	20	27	9
CC(C)(C)C1=CC(=O)C(=O)C(C(C)(C)C)=C1	9	56*	2	0	18
